Here are results for 40 compounds from PubChem BioAssay (NCI).

Compounds without any hit were thinned out: in the full panel of roughly 83,000, 20% have a hit.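 Step 1: grow cells in 96-well plates. Step 2: add test compound at a single concentration. Step 3: incubate 48 h. Step 4: record percent growth.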 Values without a mark were called inactive. Activity calls are given as the source filed them.

This experiment relates to SK-OV-3 ovarian. In words: NCI-60 one-dose screen, 48 h (100 = growth as untreated, 0 = no growth, -100 = all killed). Particulars: 10 µM. The procedure:
Growth inhibition of the SK-OV-3 human tumor cell line is measured as a screen for anti-cancer activity. Cells are grown in 96 well plates and exposed to the test compound for 48 hours. Compounds are tested at a single concentration, which is 10^-5 M for most compounds. The reported endpoint is percent growth (GI% or GIPRCNT), where numbers from 0 - 100% represent growth inhibition, and numbers from -100% - 0 represent cell death. For example, a value of 40 represents 60% growth inhibition. A value of 0 means no net growth occurred over the course of the experiment. A value of -40 indicates 40% of cells at the beginning of the experiment died by the end of the experiment. A value of -100 means all cells are dead at the end of the experiment.
NCI-60 Human Tumor Cell Lines Screen was performed using the standard one-dose NCI protocol, which is described in more detail at https://dtp.cancer.gov/discovery_development/nci-60/default.htm.
Compounds with GIPRCNT values below 10 were considered active. Activity score was based on GIPRCNT using the following formula: […]
Score is 0 for GIPRCNT values of 100 or above, 50 for GIPRCNT values of 0, and 100 for GIPRCNT values of -100.
Turning to `Cc1ccc([N+](=O)[O-])c(C(=O)Nc2ccc(-c3ccc4c(c3)NC(=O)/C4=C\c3ccc[nH]3)cc2)c1`, the growth is 109%. As to `COc1ccc2nc(Cl)c(-c3cc(-c4ccccc4)nc(N)n3)cc2c1`, the growth is 95.1%.

Regarding `Cc1ccc(NC(=O)c2ccc(-n3c(=O)[nH]c4ccccc4c3=O)cc2)cc1`, the growth was 82.5%. To `N#Cc1c(NC(=O)c2cccc(C(F)(F)F)c2)sc2c1CCC(O)=C2` belongs 40.3%. Regarding `Nc1nc2c(F)c(F)c(F)c(F)c2s1`, the growth was 99.5%.

As to `COc1ccc(-c2cc(-c3cc(C(=O)c4ccc(Br)cc4)n4ccc(C)cc34)nc(N)c2C#N)cc1`, the growth is 105%. As for `CS(=O)(=O)Nc1ccc(-c2ccc3c(c2)ncn3-c2ccc(NC(=O)Nc3ccc(Cl)c(C(F)(F)F)c3)cc2)cc1`, the figure is -53.4% (active); as for `C/C(=C\CSc1ccccc1C(=O)O)CCCC(C)CCCC(C)CCCC(C)C` (stereo not given), 96.5%; as for `O=C(CSc1nnc(-c2c[nH]c3ccccc23)n1-c1ccccc1)Nc1ccc(C(=O)/C=C/c2ccc(Br)cc2)cc1`, 88.3%. To `O=C(c1ccc(Cl)cc1)C1[C@H](c2ccc(Br)cc2)[C@@H](c2ccccc2)NC12C(=O)Nc1ccc(Cl)cc12` (stereo not given in full) belongs 11.5%.

Regarding `NS(=O)(=O)c1ccc(N=Nc2c(O)n(CC(=O)Nc3ccccc3Br)c3ccccc23)cc1`, the growth was 41.5%. As for `COc1ccc2nc(Nc3cccc(NC(=O)c4ccc(CN5CCN(C)CC5)c(C(F)(F)F)c4)c3)ccc2c1`, the figure is -48.8% (active). As for `CC(=O)c1ccc(Nc2nc(SC(C)C)nc(-c3ccccc3)c2C#N)cc1`, the figure is 36.2%; as for `Cc1cc(C(F)(F)F)ccc1C(=O)Nc1sc2c(c1C#N)CCC(=O)C2`, -18.9% (active). Turning to `O=C1NC(=NC2CCCCCC2)N/C1=C\c1ccc2ncoc2c1`, the growth was 24.4%. To `COc1ccc(C(=O)/C=C/c2cc(C(F)(F)F)cc(C(F)(F)F)c2)cc1S(N)(=O)=O` belongs 20%; to `COc1cc2c3c(n(CCCN4CCOCC4)c(=O)c2cc1OC)-c1nc2c(cc1C3=O)OCO2`, -4.15% (active). As for `Cc1ccc(C(=O)NCCCNc2nc(Nc3ccc(N4CCN(C)CC4)cc3)nc3ccsc23)cc1`, the figure is 92.9%. `Cc1ccc(C(=O)N/C(=C2/OCCN2C)[P+](c2ccccc2)(c2ccccc2)c2ccccc2)cc1`: the growth is 104%. As for `Cc1ccc(-c2cc(-c3cc4ccccc4nc3Cl)[nH]c(=S)n2)cc1`, the figure is 74.2%; as for `O=c1oc2ccc(-c3ccc(F)cc3F)cc2c(=O)n1-c1ccc(F)cc1`, -11% (active); as for `NC1=NC(c2ccccc2Cl)N=C(Nc2nn[nH]n2)N1` (stereo not given), 123%. To `Cc1cc(=O)oc2cc(OCCCCOc3ccc(/C=C/C(=O)Nc4ccccc4[N+](=O)[O-])cc3)ccc12` belongs 119%; to `N#Cc1c(-c2ccc(Cl)cc2)cc(-c2ccccc2)nc1OCc1ccccc1`, 83.1%; to `COc1cc(-c2nc3cc(Cl)c(Cl)cc3[nH]2)ccc1OCc1nnc(-c2ccc(Br)cc2)o1`, -11.1% (active). To `OCCNc1oc(-c2ccccc2)nc1[P+](c1ccccc1)(c1ccccc1)c1ccccc1` belongs -3.42% (active); to `COc1cc(C2CC(c3ccccc3)=Nc3c(N)nc(N)nc3N2)ccc1Oc1nc(Nc2ccc(F)cc2)nc(N(C)C)n1` (stereo not given), 87.2%; to `Cc1ccc(-c2nc(Nc3ccccc3C(=O)O)c3ccccc3n2)cc1`, 31.3%. In the case of `CC1(c2ccccc2)NC(=O)N(CC(=O)Nc2ccc(C(=O)/C=C/c3ccccc3)cc2)C1=O` (stereo not given), the growth was 121%. As for `Cn1cc(/C=N/Nc2ccnc3cc(Cl)ccc23)c2ccccc21`, the figure is -71.2% (active). As for `N#Cc1ccc(-c2nn(-c3ccc(C(=O)O)cc3)cc2CNc2cc(Cl)cc(Cl)c2)cc1`, the figure is 126%; as for `CN1CCN(c2ccc(C(=O)/C=C/c3cc(Br)ccc3F)cc2)CC1`, 44.4%; as for `CC(=C(c1ccc(OCCN2CCCCC2)cc1)c1ccc(OCCN2CCCCC2)cc1)c1ccccc1`, 74.6%. As for `Cc1nc(Nc2nc(C)c3ccc(OCCN4CCOCC4)cc3n2)[nH]c(=O)c1C`, the figure is -6.44% (active); as for `CCOc1ccc2ncc(C#Cc3cncc(C(=O)Nc4ccc(CN5CCN(C)CC5)c(C(F)(F)F)c4)c3)n2n1`, 45.7%; as for `CC1(C)CC[C@]2(C(=O)NCCCNCCCCNCCCN)CC[C@]3(C)C(=CC[C@@H]4[C@@]5(C)Cc6c([nH]c7ccccc67)C(C)(C)[C@@H]5CC[C@]43C)[C@H]2C1`, 66.6%. Turning to `CN1C(=O)N(C)C2SC(N/N=C/c3ccc(F)cc3)=NC21` (stereo not given), the growth is 61.8%.

Consider `O=C(c1ccc(O)cc1)C1[C@H](c2ccc(Br)cc2)[C@@H](c2ccccc2)NC12C(=O)Nc1ccc(Br)cc12` (stereo not given in full), for which the growth was 13.2%. As for `O=C(/C=C/Nc1ccccc1)c1ccc2c(c1)Nc1ccccc1S2`, the figure is 86.3%; as for `COc1ccc(-c2nc(S(=O)(=O)c3ccccc3)c(S(C)(=O)=O)o2)cc1`, 97.9%.
